Laboratory results taken from PubChem BioAssay (NCATS).
Results filed as inconclusive are left out. Values without a mark were called inactive. Calls of active or inactive are those of the source. Calls follow the shape of the dose curve; as a rule, active = well fitted cell-killing curve with a large enough effect; inconclusive = small, poorly fitted or top-dose-only effect; inactive = flat fitted curve, though single readings scatter. Bridge positions count the residues as written; N and C are the ends. Square brackets hold non-standard residues; d marks the D form. Peptide text beside a SMILES is read from it. * marks the point of attachment. ξ: configuration not given here. Octanoyl(6-Me) = CCC(C)CCCCC(=O)*; ξThr(3R) = C[C@@H](O)C(N)C(=O)O; dDab = NCC[C@@H](N)C(=O)O; Dab = NCC[C@H](N)C(=O)O
Potency is read from the fitted curve at half-maximal effect.

Assay: Quantitative highthroughput screen to assess conditional lethalithy of NOMO1 cells grown in RPMI1640 with untreated serum (RPMI+s) (AID 1963876); also: nearly all actives have a fitted effect of over 35% in size
Details: NOMO1 AML cells in RPMI+serum, CellTiter-Glo viability, 48 h; series mostly up to 45.8 µM; viability: at the top concentration
Excerpt: Assay Provider: Jason Cantor Ph.D.
Department of Biochemistry
University of Wisconsin-Madison, Madison, WI, USA
Chemical screening studies have identified drug sensitivities across hundreds of cancer cell lines but most putative therapeutics fail to translate. Discovery and development of drug candidates in models that more accurately reflect nutrient levels in human blood is a major challenge. Here we performed high-throughput screens in conventional versus Human Plasma-Like Medium (HPLM) to identify compounds that were "missed" when screening using the artificial culture condition. Sets of conditional anticancer compounds spanned phases of clinical development and included non-oncology drugs were assessed. […] We also traced conditional phenotypes for several chemotherapeutics to availability of HPLM-specific metabolites and confirmed others for compounds whose reported targets are encoded by nonessential genes. Our findings establish generalizable strategies for exploiting conditional lethality in HPLM to reveal therapeutic candidates and mechanisms of action in cancer cells.
Described herein are the results of each viability screens against three cell lines: NOMO1 (an acute myeloid leukemia cell line); P12-Ichikawa (a T-cell acute lymphoblastic leukemia); and SEM (a B-cell ALL). Each assay was screened using 3 different cell culture media: homemade human plasma-Like medium with 10% dialyzed fetal bovine serum (HPLM+ds); RPMI1640 with 10% untreated FBS and 5mM glucose (RPMI+s); and RPMI1640 with 10% dialyzed fetal bovine serum and 5 mM glucose (RPMI+ds).
PROTOCOL TABLE (as described by Inglese J, Shamu CE and Guy RK. 2007)
SEQUENCE No. (e.g., 1, 2, 3, etc.); […] (e.g., Cells, Incubation, Reagent, etc.); VALUE and DESCRIPTION.
1; Cells; 5 uL; white, solid bottom 1536-well Greiner assay plate.
2; Compounds; 23 nL; Kalypsis pin tool (Wako USA) equipped with a 1536-well pin head to transfer to the assay plates.
3; Incubation; 48 hours; 37C incubation.
4; Reagent; 3 uL; CellTiter Glo (Promega).
5; Incubation; 5 min, room temperature
6; Detection; Luminescence, Viewlux PerkinElmer.
NOTES (numbers refer to Sequence numbers above)
1. Briefly, 5 ul of cell reagent was dispensed using a Multidrop Combi Dispenser. The NOMO1 and SEM cells were plated at 500 cells/well and the P12-Ichikawa line at 1000 cells/well.
2. After seeding the cells, 23 nL of MIPE 4.1 library compounds (in DMSO) were added to each plate using a Kalypsys 1536 Pintool dispenser. Bortezomib at final concentration of […] and DMSO were added to each plate as positive and negative controls respectively. For each screen, MIPE 4.1 compounds were added over an eleven-point concentration range […] in 3-fold dilutions.
3. Each plate was covered with a stainless steel gasketed lid to prevent evaporation and incubated for 48 hour at 37C, 95% relative humidity, and 5% CO2.
4-5. Three microliter CellTilter-GloTM luminescent substrate mix (Promega) reagent was added to the assay plate and incubated at room temperature for 5 min.
6. The luminescence signal was measured using a ViewLux (PerkinElmer) multiplate reader with a 2 second exposure time per plate. Data for each compound were normalized as percent viability such that measurements for DMSO and the empty well controls in each plate were defined as 100% and 0%, respectively.
With `C[C@H](NC(=O)C(C#N)=Cc1cccc(Br)n1)c1ccccc1` the Potency was 2640 nM (active).
For `C[C@H]1Oc2cc(cnc2N)-c2c(nn(C)c2C#N)CN(C)C(=O)c2ccc(F)cc21`, the “viability” value was 91.9%.
For `CC[C@]1(O)C[C@@H]2CN(CCc3c([nH]c4ccccc34)[C@@](C(=O)OC)(c3cc4c(cc3OC)N(C=O)[C@@H]3C45CCN4CC=C[C@](CC)([C@H]45)[C@@H](OC(C)=O)[C@]3(O)C(=O)OC)C2)C1` (stereo not given in full), the “viability” value was 108%.
In the case of `CC1COc2c(N3CCN(C)CC3)c(F)cc3c(=O)c(C(=O)O)cn1c23` (stereo not given), the “viability” value is reported as 99.9%.
In the case of `COCCOc1ccc2c(c1)ncn2-c1ccc2cccc(N3CCC(N)CC3)c2n1`, the Potency is reported as 18700 nM (active).
For `Cc1nc2ccc(CN(C)c3ccc(C(=O)N[C@@H](CCC(=O)O)C(=O)O)s3)cc2c(=O)[nH]1`, the Potency was 418 nM (active).
With `CC(=O)O[C@]1(C(C)=O)CC[C@H]2[C@@H]3C=C(C)C4=CC(=O)CC[C@]4(C)[C@@H]3CC[C@@]21C` the “viability” value was 105%.
In the case of `Cc1[nH]c(=O)c(C#N)cc1-c1ccc2nccn2c1`, the “viability” value is reported as 92%.
With `CC[C@H]1OC(=O)[C@H](C)[C@@H](O[C@H]2C[C@@](C)(OC)[C@@H](O)[C@H](C)O2)[C@H](C)[C@@H](O[C@@H]2O[C@H](C)C[C@H](N(C)C)[C@@H]2O)[C@](C)(O)C[C@@H](C)CN(C)[C@H](C)[C@@H](O)[C@]1(C)O` the “viability” value was 88.2%.
For `CN1C(=O)c2sccc2N(C)c2nc(Nc3ccc(S(N)(=O)=O)cc3)ncc21`, the Potency was 10500 nM (active).
For `COc1ccc(-c2ccc3ncc4c(c3c2)n(-c2ccc(N3CCNCC3)c(C(F)(F)F)c2)c(=O)n4C)cn1`, the Potency was 526 nM (active).
For `CCOc1cc(N)c(Cl)cc1C(=O)NCC1CN(Cc2ccc(F)cc2)CCO1` (stereo not given), the “viability” value was 96.1%.
With `O=c1ccn([C@@H]2O[C@H](CO)[C@H](O)[C@@H]2F)c(=O)[nH]1` the “viability” value was 91.7%.
With `N#Cc1c(N(CC(=O)O)CC(=O)O)sc(C(=O)O)c1CC(=O)O` the “viability” value was 92.8%.
With `Clc1ccc(COC(Cn2ccnc2)c2ccc(Cl)cc2Cl)cc1` (stereo not given) the “viability” value was 86.5%.
For `O=NN(CCCl)C(=O)NC1CCCCC1`, the “viability” value was 99.5%.
In the case of `CC(C)(Sc1ccc(CCN(CCCCC2CCCCC2)C(=O)NC2CCCCC2)cc1)C(=O)O`, the “viability” value is reported as 118%.
With `CN(C)Cc1c(C(=O)NCCOc2ccc(C(=O)NO)cc2)oc2ccccc12` the Potency was 4180 nM (active).
With `Cc1c(C)c2c(c(C)c1O)CCC(C)(COc1ccc(CC3SC(=O)NC3=O)cc1)O2` (stereo not given) the “viability” value was 98%.
For `CCOC(=O)C(C)(C)Oc1ccc(Cl)cc1`, the “viability” value was 110%.
In the case of `CC1(C)S[C@H]2[C@H](NC(=O)[C@@H](N)c3ccc(O)cc3)C(=O)N2[C@@H]1C(=O)O`, the Potency is reported as 8330 nM (active).
In the case of `Cc1ccc(-c2ncn(-c3ccc(Nc4nccc(-c5cccc(N6CCOCC6)c5)n4)cc3)n2)cn1`, the Potency is reported as 372 nM (active).
With `CCC1=C(C)CN(C(=O)NCCc2ccc(S(=O)(=O)NC(=O)NC3CCC(C)CC3)cc2)C1=O` (stereo not given) the “viability” value was 101%.
For `C=CCc1cc(OC)c(O)c(C(=O)NCCO)c1`, the “viability” value was 94.9%.
For `CCNC(=O)c1noc(-c2cc(C(C)C)c(O)cc2O)c1-c1ccc(CN2CCOCC2)cc1`, the Potency was 83.3 nM (active).
In the case of `Nc1nc(Cl)nc2c1ncn2[C@H]1C[C@H](O)[C@@H](CO)O1`, the Potency is reported as 209 nM (active).
With `COc1ccc2c(OCc3nnc4ccc(-c5ccccc5)nn34)ccnc2c1` the “viability” value was 102%.
In the case of `CCC(C)CCCCC(=O)N[C@@H](CCN)C(=O)NC(C(=O)N[C@H](CCN)C(=O)N[C@@H]1CCNC(=O)C([C@@H](C)O)NC(=O)[C@@H](CCN)NC(=O)[C@@H](CCN)NC(=O)[C@@H](CC(C)C)NC(=O)[C@H](Cc2ccccc2)NC(=O)[C@H](CCN)NC1=O)[C@@H](C)O` (stereo partly drawn) ({Octanoyl(6-Me)}-[Dab][ξThr(3R)][dDab][dDab][Dab]F[dL][dDab][dDab][ξThr(3R)]; lactam 4-C), the “viability” value is reported as 100%.
For `CN(C(=O)c1ccc(F)cc1C(F)(F)F)C1CCN(c2nnc(-c3ccnn3C)c3ccccc23)CC1`, the “viability” value was 91.1%.
For `OCC(O)C(O)C(O)CO` (stereo not given), the “viability” value was 99%.
For `O=C(O)CCNc1cc(N2CCc3ccccc3CC2)nc(-c2ccccn2)n1`, the “viability” value was 91.3%.
With `COc1ccc(C(=O)CC2(O)C(=O)Nc3c(Cl)ccc(Cl)c32)cc1` (stereo not given) the Potency was 9350 nM (active).
In the case of `COc1cc2ncnc(Nc3ccc(F)c(Cl)c3)c2cc1OCCCN1CCOCC1`, the “viability” value is reported as 91.4% [at 92.2 µM].
In the case of `Nc1nc2ccc(OC(F)(F)F)cc2s1`, the “viability” value is reported as 93.4%.
With `Cc1ccc(C2=Nc3ccc(Cl)cc3OC2)cc1` the “viability” value was 90.9%.
For `CNC(=O)c1cc(Oc2ccc(NC(=O)Nc3cc(C(C)(C)C)nn3-c3ccc4ncccc4c3)c(F)c2)ccn1`, the “viability” value was 108%.
With `CN(C)CCN(Cc1ccc(Cl)cc1)c1ccccn1` the “viability” value was 105%.
In the case of `CC(C)C[C@H](NC(=O)[C@H](Cc1ccccc1)NC(=O)c1cnccn1)B(O)O`, the Potency is reported as 46.9 nM (active).
With `CN[C@H]1CCc2cc(OC)c(OC)c(OC)c2-c2ccc(OC)c(=O)cc21` the Potency was 9.3 nM (active).
With `O=C1CCC(N2C(=O)c3ccccc3C2=O)C(=O)N1` (stereo not given) the “viability” value was 107%.
